An excerpt weighted towards active compounds, which were near 5.7% of everything screened.
B2AR arrestin: qHTS assay of beta-arrestin-biased ligands of beta2-adrenergic receptor; Beta-2 adrenergic receptor (Homo sapiens), P07550; beta-arrestin recruitment to beta2AR, cell-based reporter; Potency, µM (top dose mostly 46.1 µM), inactives show at the highest dose activation, usual class: activators; 330,000 tested, 0.02% active;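 also: 0% = DMSO controls and full agonism = EC100 isoproterenol or metaproterenol; nearly all actives have a fitted effect of over 65% in size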
VP16 counter: VP16 counterscreen qHTS for inhibitors of ROR gamma transcriptional activity. Drosophila S2 Gal4-VP16 UAS-luciferase, luminescence, 20 h. Potency, µM (doses to about 53.6 µM), without a hit: at the highest dose activity, negative = inhibition, most hits filed as inhibitors. 310,000 tested, 3.5% active;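 also: Gal4-VP16 expression switched on by copper sulfate through the metallothionein promoter; nearly all actives have a fitted effect of over 50% in size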
RORgamma inh: qHTS for inhibitors of ROR gamma transcriptional activity. Nuclear receptor ROR-gamma (Mus musculus), P51450. Drosophila S2 Gal4-RORgamma UAS-luciferase reporter, 20 h. Potency, µM (titrated, usually from 53.6 µM), without a hit: at the highest dose activity change, negative = inhibition, usual class: inhibitors. 310,000 tested, 5.4% active. AID 2551, 2010; also: nearly all actives have a fitted effect of over 60% in size
Target sequence (P51450 whole entry, looked up, the tested form may be a part): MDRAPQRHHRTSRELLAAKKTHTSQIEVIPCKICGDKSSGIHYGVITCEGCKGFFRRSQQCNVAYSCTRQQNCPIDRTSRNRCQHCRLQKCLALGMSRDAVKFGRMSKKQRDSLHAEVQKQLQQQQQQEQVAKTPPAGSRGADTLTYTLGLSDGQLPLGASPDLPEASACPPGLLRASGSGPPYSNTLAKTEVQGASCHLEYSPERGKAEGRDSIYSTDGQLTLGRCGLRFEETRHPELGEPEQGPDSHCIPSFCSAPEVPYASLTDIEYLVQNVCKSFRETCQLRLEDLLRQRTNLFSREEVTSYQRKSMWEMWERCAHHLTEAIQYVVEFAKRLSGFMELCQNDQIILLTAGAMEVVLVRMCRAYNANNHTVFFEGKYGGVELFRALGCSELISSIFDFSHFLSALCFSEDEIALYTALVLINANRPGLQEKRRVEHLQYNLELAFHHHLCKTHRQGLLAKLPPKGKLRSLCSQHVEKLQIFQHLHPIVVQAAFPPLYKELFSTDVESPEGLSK
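Stably transfected Drosophila Schneider cells are the test system, with ROR gamma fused to Gal4 and luciferase under UAS control; luminescence is read after 20 hr of 700 uM copper sulfate induction at ambient temperature.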
NPSR antagonist: qHTS Assay for Antagonists of the Neuropeptide S Receptor: cAMP Signal Transduction; Potency, µM (series often up to 38.3 µM), for inactives: at the top dose activity change, negative = inhibition, hits mostly inhibitors; 220,000 tested, 1% active; CHO-NPSR cells, cAMP TR-FRET, antagonist mode; Q6W5P4; AID 1461, 2008; also: nearly all actives have a fitted effect of over 50% in size
Active calls of the source: *; [ ] = another dose, or the depositor's remark. Calls follow the shape of the dose curve; as a rule, active = well fitted curve in the direction sought with a large enough effect; inconclusive = small, poorly fitted or top-dose-only effect, or another doubt; inactive = no such curve, though single readings can be large; an effect the other way counts as inactive or inconclusive. Unless noted, % is scaled to controls: 0 for no effect and ±100 for the full control effect; potency is read from the fitted curve at half-maximal effect.

Cc1ccc(S(=O)(=O)Nc2ccccc2F)cc1C(=O)NNC(=O)c1ccccc1O was read as B2AR arrestin 0%.
For O=C(CC1S/C(=N/N=C2CCCCCC2)NC1=O)Nc1ccc(Br)cc1F (stereo not given) the results were B2AR arrestin 0%, VP16 counter 5.6µM* and RORgamma inh 2.2µM*.
For CC(O)[C@@H]1NC(=O)[C@H](CCCN)NC(=O)[C@@H](Cc2c[nH]c3ccccc23)NC(=O)[C@H](Cc2ccc(O)cc2)NC(=O)[C@@H](NC(=O)[C@H](N)Cc2ccccc2)CSSC(C)(C)C(C(=O)N[C@H](C(N)=O)[C@@H](C)O)NC1=O (stereo not given in full) the results were VP16 counter -1% and RORgamma inh -1%.
Screening C/C(=N\NC(=O)c1ccc(Cl)c(Cl)c1)c1ccc(Br)s1 returned B2AR arrestin 1%, VP16 counter 0.63µM*, RORgamma inh 0.63µM* and NPSR antagonist 0%.
`Cc1cccc(-n2ncc3c(NNC(=O)c4ccco4)ncnc32)c1` gave B2AR arrestin -2%, VP16 counter 7.9µM* and RORgamma inh 7.1µM*.
For N#CC1=C(N)Oc2n[nH]c(-c3ccccc3)c2C1c1cccnc1 (stereo not given) the results were B2AR arrestin 0%, VP16 counter 6%, RORgamma inh 2% and NPSR antagonist -12%[46.1 µM].
For C[C@@H](NCc1cc(Br)cc2[nH]c(=O)c(=O)[nH]c12)P(=O)(O)O the results were VP16 counter 1% and RORgamma inh 1%.
For CC(Sc1ncn[nH]1)C(=O)Nc1ccc(Cl)cn1 (stereo not given) the results were B2AR arrestin 0%.
Screening COc1ccccc1N1CCN(C(=S)NC(=O)/C=C/c2ccc(F)cc2)CC1 returned B2AR arrestin 0%, VP16 counter 10µM*, RORgamma inh 3.5µM* and NPSR antagonist 25%.
For O=C1C(Cl)=C(Nc2ccccc2)C(=O)c2ccccc21 the results were B2AR arrestin 1%, VP16 counter 13µM*, RORgamma inh 13µM* and NPSR antagonist inconclusive.
Nc1ccc(-c2nc3ccc(N)cc3[nH]2)cc1 was read as B2AR arrestin 0%, VP16 counter -27%, RORgamma inh inconclusive and NPSR antagonist -49%.
`Cn1cccc1-c1cc(C(=O)N/N=C/C=C/c2ccccc2)[nH]n1` gave B2AR arrestin 0%, VP16 counter inconclusive, RORgamma inh 5µM* and NPSR antagonist -22%.
FC(F)(F)c1cccc(NC(=S)NCc2ccc(Cl)cc2)c1 was read as B2AR arrestin 0%, VP16 counter inconclusive, RORgamma inh 8.9µM* and NPSR antagonist inconclusive.
C=C(C)COc1ccc(-c2n[nH]c(C)c2Oc2ccccc2OC)c(O)c1 was read as B2AR arrestin -1%, VP16 counter -16%, RORgamma inh 1.6µM* and NPSR antagonist inconclusive.
Screening CC(C)(C)C(=O)NC(=S)Nc1ccccc1C(=O)NC1CCCCC1 returned B2AR arrestin 0%, VP16 counter 22%, RORgamma inh inconclusive and NPSR antagonist 6%.
CN(C)C(=O)c1ccc(-c2cc(NCc3ccccc3)ncn2)cc1 was read as VP16 counter 1% and RORgamma inh 0%.
For O=C(c1cnccn1)N1CCC2(CCN(Cc3ccncc3)CC2)CC1 the results were VP16 counter -7% and RORgamma inh -16%.
CC(=O)c1ccc(C2CC34CNS(=O)(=O)C3CC2O4)cc1 (stereo not given) was read as VP16 counter 0% and RORgamma inh 11%.
COc1ccc(C(=O)CC(=O)C(=O)Nc2cccc(F)c2)cc1 was read as B2AR arrestin 0%, VP16 counter 7.1µM* and RORgamma inh 7.1µM*.
Screening COc1ccc(NS(=O)(=O)c2cc(NC(=O)c3ccc(C)o3)ccc2N2CCCCC2)cc1 returned B2AR arrestin 0%, VP16 counter 4.5µM*, RORgamma inh 6.3µM* and NPSR antagonist -16%.
Screening CCCCn1c(SCC(=O)Nc2ccc(OC)cc2)nc2ccc(N3CCOCC3)cc2c1=O returned B2AR arrestin 0%, VP16 counter 10µM*, RORgamma inh inconclusive and NPSR antagonist -19%[46.1 µM].
Screening CN1CCN(c2ncc3ncc(=O)n(C4CC4)c3n2)CC1 returned VP16 counter -23% and RORgamma inh 12%.
`c1cc(-c2cnn3cc(-c4ccc(OCCN5CCCCC5)cc4)cnc23)ccn1` gave VP16 counter 4% and RORgamma inh 15%.
`COc1cc2ccccc2cc1C(=O)NNC(=O)c1ccccc1O` gave B2AR arrestin 0%, VP16 counter inconclusive and RORgamma inh 11µM*.
For COc1ccccc1CN1CC[C@@]2(CCCN(C(=O)c3cccn3C)C2)C1 the results were VP16 counter -25% and RORgamma inh 43%.
Cc1cccc(C(=O)NC(=S)N2CCN(C)CC2)c1 was read as B2AR arrestin -1%, VP16 counter 8.9µM*, RORgamma inh 1.3µM* and NPSR antagonist -2%[46.1 µM].
For Cc1ccc2[nH]c(C(=O)NN=C3CCCCC3)c(-c3ccccc3)c2c1 the results were B2AR arrestin 0%, VP16 counter 10µM*, RORgamma inh 5µM* and NPSR antagonist -5%.
`CC1(C)Cc2[nH]c(=S)c(C#N)cc2CO1` gave B2AR arrestin -1%, VP16 counter inconclusive, RORgamma inh 20µM* and NPSR antagonist -17%[46.1 µM].
`COc1ccc(C(=O)NC(=S)NCC2CCCO2)cc1` (stereo not given) gave B2AR arrestin 0%, VP16 counter inconclusive, RORgamma inh 13µM* and NPSR antagonist 2%.
`Cc1cccc(OCc2nnc(SCC(=O)NC3CCCCC3)n2C)c1` gave B2AR arrestin 0%, VP16 counter -4% and RORgamma inh -22%.
For COc1ccc(Cl)cc1S(=O)(=O)NCc1ccncc1 the results were B2AR arrestin 0%, VP16 counter 1% and RORgamma inh 10%.
For CCCCCCc1cc2cc(S(=O)(=O)c3ccc(C)cc3)c(=O)oc2cc1O the results were B2AR arrestin 0%, VP16 counter inconclusive, RORgamma inh inconclusive and NPSR antagonist -26%.
Screening CN(c1ccccc1)c1ccc(/C=N/NC(=O)CC#N)cc1 returned B2AR arrestin 1.3µM*, VP16 counter inconclusive, RORgamma inh inconclusive and NPSR antagonist 3%.
COc1ccc(CCN(C)CCCN2CCc3cc(OC)c(OC)cc3CC2=O)cc1OC was read as VP16 counter 0% and RORgamma inh 0%.
`Cc1cccc(C)c1NC(=S)NC(=O)c1ccccc1F` gave B2AR arrestin 0%, VP16 counter 6.3µM*, RORgamma inh 4.5µM* and NPSR antagonist -1%.
Screening Cc1ccsc1/C=N/Nc1nc2ccccc2[nH]1 returned B2AR arrestin 0%, VP16 counter 1.4µM*, RORgamma inh 1.4µM* and NPSR antagonist -58%.

Compound activity (PubChem BioAssay)
